Results reported in paper PMC12136788.
Changes are numbered by the printed parent chain. The full ranking holds about 24,000 sequences; the median of “enrichment r” is about 0.99, and the highest 2% start at about 3.7. Shown is part of a subset that was picked to be rich in the highest values.

T1: UNK ZnF1-3 (human, UniProt Q9C0B0 31-174)
T1 sequence: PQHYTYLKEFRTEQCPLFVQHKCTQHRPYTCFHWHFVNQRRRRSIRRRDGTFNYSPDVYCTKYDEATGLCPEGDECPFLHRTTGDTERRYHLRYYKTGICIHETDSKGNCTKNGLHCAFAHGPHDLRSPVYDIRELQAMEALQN

B1: chr12:98991669:98991670:+_ENSG00000075415_ENST00000552981|hu_mus|motif|central (ssRNA)
RNA: GGGAGUUCUACAGUCCGACGAUCGAAUCCAUUAAAUAUGCCUUUGUACUUCUGAGGGUCCACCUGCAUGCGGCACUUUACGGAGUCCAGGGGAACAACAGCAGUGUGUGUCAGCCCACAACUUAAGACCCCACCAAAGCCACACAACAGAGGAUUGAGCAUCA
B2: chr4:115894766:115894767:+_ENSMUSG00000028698_ENSMUST00000030464|mus_hu|mus_mus_mus_hu_True|1_98 (ssRNA)
RNA: GGGAGUUCUACAGUCCGACGAUCUUCCACACGGAAAGUACUUGGGGGUUUUCCAACGGCCAGUACCAGUCCGGCCAAACUACCCGAACAGGGUCCUCCCCCUCUCUCCUACAGAACACAACAAAAUGCCCCCGAACCCCGAACCAACAGAGGAUUGAGCAUCA
B3: chr2:69705335:69705336:+_ENSMUSG00000068882_ENSMUST00000090852|mus_mus|FALSE|FALSE (ssRNA)
RNA: GGGAGUUCUACAGUCCGACGAUCUUGGCCUUUAUCGUCUAGCCAUUCUUUUAUAUCAUCAAGGGUGGCGUCAGUUGGGAAACCUUUAAUAUAAACAGAUCUGUUUUUUACAUCAUUCUUAUACUCAUCCGUCACUUCAGGGAGCAACAGAGGAUUGAGCAUCA
B4: chr8:122087627:122087628:-_ENSMUSG00000034189_ENSMUST00000036049|mus_mus|FALSE|FALSE (ssRNA)
RNA: GGGAGUUCUACAGUCCGACGAUCGCAUUAAAGGCGUGAGCCCCCACGCCCAGCCUGAGGAACAUCUUGAAAGCCAAUACUAUAAUCAGUCACCUGUAAAAGGAAAACAGGUGACUUCUCAAAAAAAAAAAAAAAAGAAAGAAACAACAGAGGAUUGAGCAUCA
B5: chr13:41369856:41369857:+_ENSMUSG00000091264_ENSMUST00000165561|mus_hu|FALSE|FALSE (ssRNA)
RNA: GGGAGUUCUACAGUCCGACGAUCGCACUUCAUUCUUGUACAAAGCAGGUAACACUAAACAGGAAGGUUGUUUAAUUCACAUCUCUUCUCCCUGGUAAACACUCAGCCCAGAGUUCAGUUGAGACAAACACGGAAACCUGGCAACAACAGAGGAUUGAGCAUCA
B6: chr12:48362563:48362564:+_ENSG00000134291_ENST00000256686|hu_hu|hu_hu_hu_mus_False|98_108 (ssRNA)
RNA: GGGAGUUCUACAGUCCGACGAUCUCCGAAGGGUGAAUCAAGCCCCACUUGCGGGGGAAACUGUAAUCACUUUGUAUGGGGAAGGAAAAGAAACGCCAAAAACUUUCCAAAAAGCGGGGGUGGGGUGAGGCGGGAGGGGGAGGUCAACAGAGGAUUGAGCAUCA
B7: chr8:122087627:122087628:-_ENSMUSG00000034189_ENSMUST00000036049|mus_mus|motif|central (ssRNA)
RNA: B4 RNA with U80G, A81G
B8: chr8:124405102:124405103:-_ENSMUSG00000040010_ENSMUST00000045557|mus_mus|motif|central (ssRNA)
RNA: GGGAGUUCUACAGUCCGACGAUCCCCAAAAAAACAAAAAGCCUCACAAAACAGCAGACCUCUGUACCCCCCCCCCAGUCGGAUGUAACAGGCUAGCCAUUAAUACAAUAGUAAAAGACAUUAUAACCACAGCACUAUCUCAGGCAACAGAGGAUUGAGCAUCA
B9: chr1:23884524:23884525:-_ENSG00000117318_ENST00000374561|perfect_dup|FALSE|FALSE (ssRNA)
RNA: GGGAGUUCUACAGUCCGACGAUCUUUAAUAUACAUCGCAUUGUUACAGAAAGUCACCUUCCUGUAAAAAAGGUACAAAACCUAUAUACUCUAUUAUAGAGUUCAUAAAUCAGGGCAACAGAACCUUUCUCCAAGGAGACCAGACAACAGAGGAUUGAGCAUCA
B10: 107960272_107965159_2041_CDS_ENSG00000166266_ENST00000393094|human|control|control (ssRNA)
RNA: GGGAGUUCUACAGUCCGACGAUCUCUAGCAAGCUUGUUUACAUAAUCCGCUGGCAUACCAACUUCUCUUAGCCACUCUACCAUGUUUUCUUCAAUUUCACUAUCGGCAGAGAUGUCUAAUAUAAGACGUCGUGUCAAAUGAGCCAACAGAGGAUUGAGCAUCA
B11: chr1:95363480:95363481:-_ENSG00000117519_ENST00000538964|hu_mus|FALSE|FALSE (ssRNA)
RNA: GGGAGUUCUACAGUCCGACGAUCCGUGCCCUGGCUUCCGUUGUGAAUGACAGGUUCUGUGGGUGCGGCACAGUACUUGGGGUCAUAUACUUGCCGCCCAAGCCCAUACACGCUCAUUCCUUUCUGGGAAGCAACUUUGUUGGUCAACAGAGGAUUGAGCAUCA
B12: chr12:48362563:48362564:+_ENSG00000134291_ENST00000256686|hu_hu|hu_hu_hu_mus_False|58_98 (ssRNA)
RNA: GGGAGUUCUACAGUCCGACGAUCUCCGUCAAGCCCUUCAAGCCCCACUUGCGGGGGAAACUGUAAUCACUUUGUAUUUCUAAAAAAAAGAAACGCCAAAAACUUUCCAAAAAGCGGGGGUGGGGUGAGGCGGGAGGGGGAGGUCAACAGAGGAUUGAGCAUCA
B13: chr5:136386016:136386017:-_ENSMUSG00000051391_ENSMUST00000055808|mus_mus|motif|central (ssRNA)
RNA: GGGAGUUCUACAGUCCGACGAUCGGGGGUAUUUAACGGUUUCUGUUUUUGUGAUGGGCUGACCUUAAGGGUAAAGAAGAACGGAAAAAAAAAGUAUCCCCCGCAGCCCCCUCCCAAACACCCAUCAACCAAAACGGAACAGGGCAACAGAGGAUUGAGCAUCA
B14: 60821080_60823165_1073_3pUTR_ENSMUSG00000021559_ENSMUST00000077453|mouse|control|control (ssRNA)
RNA: GGGAGUUCUACAGUCCGACGAUCUUCGACUAAGUGCUUGUUGGGUGUCUUUAGGCUUGAUCCAGGGGUGCUGCAAACUGUCCUGGAUUGUCAUCCUCUUCUUUGGAUCCUUGACCAGCAGUCUUCUGAUGAAAUCUUUGGCAACAACAGAGGAUUGAGCAUCA
B15: chr16:94690093:94690094:+_ENSMUSG00000040785_ENSMUST00000117648|mus_hu|mus_mus_mus_hu_True|8_88 (ssRNA)
RNA: GGGAGUUCUACAGUCCGACGAUCGGGCUGGGAUGACGGACACACAGAUCUUCCCAGAGGGGGAAAAAGUCUUAGUCGAUACUAAUUAAAAAGUGUUAAUGAUUUUUGAAAAUCAGAUUACAUCUAUUUGAAUCAUAAAGCAAACAACAGAGGAUUGAGCAUCA
B16: chr8:59070621:59070622:+_ENSMUSG00000038206_ENSMUST00000040218|mus_mus|FALSE|FALSE (ssRNA)
RNA: GGGAGUUCUACAGUCCGACGAUCAAACAUGAUGAGCAAAUUAAGAAAAGUUCUGUAAAAUUAGUUAGUUCUGAGAUUUCUAAACUAGAAAACAGUGAAACAAAAAAGGGGGGGUGCAGUCAAGCUGGAUUUUACACACAGGCUCAACAGAGGAUUGAGCAUCA
B17: chr1:186721242:186721243:-_ENSMUSG00000026620_ENSMUST00000027929|mus_mus|FALSE|FALSE (ssRNA)
RNA: GGGAGUUCUACAGUCCGACGAUCAUAAUGAGUAUUAAAAAGAUGUGCCUUUUCUAGUGGCUUUACGUCGCAUACGUCACUAAUUAUGAAAGAAGGCAAAUGACCAGUUACAAAGCUCCACAUGACUGGAAUAAUGAUGUGGAACAACAGAGGAUUGAGCAUCA
B18: chr8:59070621:59070622:+_ENSMUSG00000038206_ENSMUST00000040218|mus_mus|motif|central (ssRNA)
RNA: B16 RNA with U80G, A81G, U85G, A86G
B19: chr1:169302553:169302554:-_ENSMUSG00000026688_ENSMUST00000028005|mus_mus|FALSE|FALSE (ssRNA)
RNA: GGGAGUUCUACAGUCCGACGAUCAUGCAGGCAGGAGCUUUAGGUAUGAGGCUGAUGCCAGAUAAGUUUUUAUUAUAUUAAAAAAAAAAAAAAAACCAGUGCAACUGGAAAUCAGGGUGAGUCGCUGGAGGUGAGUGAGAGUCGCAACAGAGGAUUGAGCAUCA
B20: 219445452_219447802_500_3pUTR_ENSG00000144580_ENST00000542068|human|control|control (ssRNA)
RNA: GGGAGUUCUACAGUCCGACGAUCCUGGAUGUGAUGCUACACAUUGCAGUAAUGCCAGAGCAUUGCAAACUCUGUUAGACUGGUGUGCUGUCAAGGUGGGUGGGUUGAUAGAUGGAUAAAUAUUUACAAUUUCCUGUAAAAGUGCAACAGAGGAUUGAGCAUCA
B21: chr7:141441981:141441982:+_ENSG00000106028_ENST00000265304|hu_mus|hu_hu_hu_mus_False|1_8 (ssRNA)
RNA: GGGAGUUCUACAGUCCGACGAUCCUCAUGUCUUACAAACUGACGAAAUACCUGUAACACAGGUCUUCGAAACAUGGCUUCUGUUUUUCUUACAACCUAAUCUUUAGGCUUUUCCUAAAGGAAAGAAUAACCCGAGCAGCCCAGCAACAGAGGAUUGAGCAUCA
B22: chr11:46405157:46405158:+_ENSG00000110492_ENST00000395566|hu_hu|hu_hu_hu_mus_False|8_78 (ssRNA)
RNA: GGGAGUUCUACAGUCCGACGAUCCCCUCCCCACUUUGGGCACUUGGUGUGGGCGUGAAGGCAGGGCCGUGAUUGACAGAGCUGACAGGAAGACAAAAGGCACUGGUGGGUUAUAUCUUGGGCCUGUGAGAGGGAGGGGCUCCGCAACAGAGGAUUGAGCAUCA

The binders below were run against T1, UNK ZnF1-3 (assay: nsRBNS (natural sequence RNA bind-n-seq); RBNS binding buffer (assumed for nsRBNS): 25 mM Tris pH 7.5, 150 mM KCl, 3 mM MgCl2, 0.01% Triton X-100, 500 ug/ml BSA, 20 U/ml SUPERase-In, 4 C; UNK is unkempt and MSI1 is Musashi-1; names of the RNAs are library labels; protein concentration not given here; high values mean tight binding).
For B1, the binding signal was 1.12 enrichment R.
With B2 the binding signal was 1.29 enrichment R.
B3 was tested, and the binding signal was 1.08 enrichment R.
B4 showed a binding signal of 5.88 enrichment R.
Work on B5 yielded a binding signal of 1.42 enrichment R.
Work on B6 yielded a binding signal of 1.98 enrichment R.
Binder B7 has a binding signal of 4.56 enrichment R.
Work on B8 yielded a binding signal of 2.38 enrichment R.
Work on B9 yielded a binding signal of 0.848 enrichment R.
For B10, the binding signal was 0.643 enrichment R.
Work on B11 yielded a binding signal of 0.529 enrichment R.
For B12, the binding signal was 1.56 enrichment R.
B13 gave a binding signal of 0.928 enrichment R.
In the case of B14, the binding signal is reported as 0.466 enrichment R.
With B15 the binding signal was 1.05 enrichment R.
B16 showed a binding signal of 7.52 enrichment R.
B17 showed a binding signal of 0.52 enrichment R.
B18 was tested, and the binding signal was 9.45 enrichment R.
B19 was tested, and the binding signal was 7.4 enrichment R.
With B20 the binding signal was 1.19 enrichment R.
B21 showed a binding signal of 0.751 enrichment R.
With B22 the binding signal was 2.15 enrichment R.
